Lamin A splicing – modulators of lamin A splicing | Potency, µM (top dose mostly 46.1 µM), without a hit: at the top dose ratio change, negative = inhibition, actives largely listed as inhibitors | 200,000 compounds, 0.01% hits | HeLa LMNA splicing GFP/RFP minigene ratio, 48 h | AID 1487; active = well fitted inhibition curve with a large enough effect in the signal ratio, with a control signal flat, not every such curve was filed as active; inconclusive = small, poorly fitted or top-dose-only effect, or effect the other way, or a change in a side signal; the % refers to the signal ratio; note: % is set by controls: 0 for no effect and ±100 for the full control effect
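Read-out is the ratio of GFP to DsRed2 object intensity, acquired by 488 nm laser-scanning cytometry on HeLa lamin A-EGFP minigene reporter cells. Compound incubation 48 hrs at 37 °C in Opti-MEM with 2% FBS; DMSO 0.5% final.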
ALDH1A1 block – blocks purified human ALDH1A1 activity; Purified ALDH1A1, NADH fluorescence, propionaldehyde substrate; Potency, µM (titrated, usually from 75.3 µM), inactives show at the top dose activity, negative = inhibition, usual class: inhibitors; 220,000 compounds, 7.3% hits; AID 1030;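 note: plate controls were no enzyme wells and a reference inhibitor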
HTT ATP protect – protects HTT-Q103 PC12 cells, measured by ATP. PC12 HTT-Q103 induced, cytoprotection, ATP luminescence, 40 h. Potency, µM (doses to about 56.4 µM), for inactives: cytoprotection (ATP increase), actives largely listed as activators. 230,000 compounds, 0.14% hits; active = well fitted curve in the direction sought with a large enough effect; inconclusive = small, poorly fitted or top-dose-only effect, or another doubt; inactive = no such curve, though single readings can be large; an effect the other way counts as inactive or inconclusive; note: % of control where 0% means no effect; nearly all actives have a fitted effect of over 45% in size
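Readout: ATPlite luminescence (ATP level). Model: stable PC12, inducible Htt exon1 Q103-GFP. Inducer: tebufenozide, 100 nM final. Compounds: dose series. No G418 in medium.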
HTT aggregate – reduces HttQ103-GFP aggregates in PC12 cells. PC12 HttQ103-GFP aggregates, Acumen cytometry, 40 h. Potency, µM (series often up to 46.1 µM), for inactives: at the top dose activity change, negative = inhibition, hits mostly inhibitors. 220,000 compounds, 1.1% hits. AID 1688; active = well fitted curve in the direction sought with a large enough effect; inconclusive = small, poorly fitted or top-dose-only effect, or another doubt; inactive = no such curve, though single readings can be large; an effect the other way counts as inactive or inconclusive; note: % is set by controls: 0 for no effect and ±100 for the full control effect; nearly all actives have a fitted effect of over 60% in size
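Aggregates are detected as GFP objects 1–25 µm with signal 6 STDEV over background in lysates of induced PC12 cells. These carry Huntingtin exon 1 with 103 glutamines fused to GFP under an ecdysone promoter; compounds titrated.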
KDM4E inh – JMJD2E (human) inhibition; JMJD2E catalytic domain, FDH-coupled NADH fluorescence (FDH is formaldehyde dehydrogenase); B2RXH2; AID 2147; Potency, µM (top dose mostly 57.1 µM), for inactives: at the top dose activity change, negative = inhibition, most hits filed as inhibitors; 230,000 compounds, 1.6% hits;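 note: 0% = wells with enzyme and -100% = buffer wells without enzyme; nearly all actives have a fitted effect of over 50% in size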
Target sequence (B2RXH2 1-337 limits assumed): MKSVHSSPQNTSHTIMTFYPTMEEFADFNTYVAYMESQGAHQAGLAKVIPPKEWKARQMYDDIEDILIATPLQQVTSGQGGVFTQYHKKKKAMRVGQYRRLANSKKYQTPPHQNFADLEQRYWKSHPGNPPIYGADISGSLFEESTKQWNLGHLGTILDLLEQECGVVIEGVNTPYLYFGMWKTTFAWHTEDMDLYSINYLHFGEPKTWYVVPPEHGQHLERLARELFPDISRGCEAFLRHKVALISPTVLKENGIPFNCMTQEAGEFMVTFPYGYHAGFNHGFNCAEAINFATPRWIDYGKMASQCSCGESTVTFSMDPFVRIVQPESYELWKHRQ
HPGD block – blocks human HPGD enzyme activity; purified HPGD, NADH fluorescence kinetic, PGE2 substrate; Potency, µM, inactives show top-dose activity change, negative = inhibition, actives largely listed as inhibitors; 150,000 compounds, 4.3% hits; note: % is set by controls: 0 for no effect and ±100 for the full control effect
Target sequence (P15428 whole entry, looked up): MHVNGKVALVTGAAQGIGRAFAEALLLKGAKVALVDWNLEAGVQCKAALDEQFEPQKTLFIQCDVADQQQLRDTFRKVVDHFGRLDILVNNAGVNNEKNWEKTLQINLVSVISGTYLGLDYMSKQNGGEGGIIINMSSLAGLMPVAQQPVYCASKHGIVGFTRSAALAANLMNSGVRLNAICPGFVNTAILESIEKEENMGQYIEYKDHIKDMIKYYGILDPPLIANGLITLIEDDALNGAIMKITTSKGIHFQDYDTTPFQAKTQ
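NADH formation kinetics: reaction with 30 uM PGE2 and 1 mM NAD+ (final), 20 nM enzyme, Tris-HCl pH 8 with Tween 20, after 15 min compound preincubation at room temperature. Fluorescence change, last versus first of five reads.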
Starred values were filed as active, the others as inactive; ? = inconclusive; . = not tested or not shown; ! = not confirmed by another sample; [ ] = another dose, or the depositor's remark. This is a sample that favours compounds with a hit; in the whole collection about 9.2% have one here. Unless noted, calls come from the whole dose curve; as a rule, active = well fitted inhibition curve with a large enough effect (not every such curve was filed as active); inconclusive = small, poorly fitted or top-dose-only effect, or another doubt; inactive = no such curve, though single readings can be large or run the other way. Potency is the fitted concentration of half-maximal effect.

SMILES	Lamin A splicing	ALDH1A1 block	HTT ATP protect	HTT aggregate	KDM4E inh	HPGD block
Cc1ccnc(NC(c2ccccc2O)c2oc(CO)cc(=O)c2O)c1 (configuration not stated)	.	13µM*	-22%	-17%	?	.
Cn1cnnc1SCC(=O)c1ccc2c(c1)CCCC2	14%	32µM*	-20%	11%	-8%	-13%
CCCCC(=O)NCc1ccc(Cl)cc1	2%	17%	24%[0.074 µM]	-5%	-4%	14µM*
N[C@H](CCC(=O)NCC(=O)O)C(=O)O	.	0%	?	.	0%	-5%
Oc1c(C=NCc2ccccc2)sc2ccccc12	.	-4%	18%[10 µM]	16%[9.22 µM]	-8%	.
CCC(C)NC(=O)/C=C1\Sc2ccccc2NC1=O (configuration not stated)	-2%	?	-14%[10 µM]	17%	?	?
N#CC1=C(SCC(=O)Nc2cccc3cccnc23)NC(=O)C(C#N)C12CCCCC2 (configuration not stated)	?	8.9µM*	-28%[0.074 µM]	-33%	-8%	-13%
O=C(c1ccccc1)N1CCN(c2ccc([N+](=O)[O-])c(NCC3CCCO3)c2)CC1 (configuration not stated)	?	13µM*	-56%	2%[9.22 µM]	-3%	.
COC(=O)Cn1c(C)nc([N+](=O)[O-])c1Br	-9%[9.22 µM]	1%	-19%	?	1%	.
Cc1ccc(C2=NN(CCC(=O)NCCc3cccc(C)c3)C(=O)CC2)cc1	3%[46 µM]	.	.	.	.	.
OC[C@H]1NC[C@@H](O)[C@@H](O)[C@H]1O	.	?	-4%	.	3%	-12%
O=C(Nc1nnc(S(=O)(=O)N2CCCc3ccccc32)s1)c1ccccc1Cl	13%[46 µM]	.	.	.	.	.
CC(C)(C)NC(=O)CSCc1ccc(Br)cc1	?	0%	9%[10 µM]	5%	9%	.
Clc1ccccc1-c1nn2c(Cn3cnc4ccccc43)nnc2s1	-6%	20µM*	-25%[0.074 µM]	-12%	3%	14µM*
O=C(Nc1ccccc1Cc1ccccc1)c1ccccc1NS(=O)(=O)c1ccc(Cl)s1	?	-2%	.	2.5µM*	-19%	-1%
CCOC(=O)/C=C/CCCC=O	.	6%	-35%	.	-1%	-6%
Cc1ccc2[nH]c(=O)c(CN(CC3CCCO3)S(=O)(=O)c3c(C)ccc4nsnc34)cc2c1 (configuration not stated)	-1%	?	-31%	-2%[9.22 µM]	1%	-8%
Cc1ccc(NC(=O)c2ccccc2NC(=O)CCC(=O)O)cc1	?	-1%	-10%[10 µM]	10%	5%	-13%
O=C(CSc1ccc(-c2ccc(F)cc2)nn1)N1CCCCC1	7%	-12%	-6%	4%	-5%	16µM*
COC(=O)c1ccc(CN2CCN(Cc3ccc(C(=O)OC)o3)CC2)o1	13%	22µM*	4%[10 µM]	16%	8%	-9%
CC1CCN(C(=O)CSc2nc3ccccc3c(=O)n2Cc2ccc3c(c2)OCO3)CC1	3%[0.0737 µM]	?	-39%	?	-4%	-20%
CCCc1cc(=O)[nH]c(SCc2cccc(C)c2)n1	9%	?	-22%[10 µM]	-13%	3%	14µM*
COc1ccc(O[C@H]2C=C[C@@H](c3ccccc3)O[C@H]2COC(=O)CC/C(C)=N\O[C@@H](C)c2cn([C@H]3COC[C@H]3O)nn2)cc1	.	-3%[13.5 µM]	2%[10 µM]	.	.	.
Cc1cnc(CNc2ccnc(-c3cccnc3)n2)cn1	-6%	-5%	-46%	.	.	.
COc1cccc(-c2cc(C(=O)NC3CCCC3)no2)c1	-10%	?	-37%	2%	0%	16µM*
SMILES	Lamin A splicing	ALDH1A1 block	HTT ATP protect	HTT aggregate	KDM4E inh	HPGD block
CC1CCCCN1S(=O)(=O)c1ccc(C(=O)Nc2nnc(-c3ccccc3Cl)o2)cc1 (configuration not stated)	?	-5%	-25%[10 µM]	?	?	-8%
CCCCn1cnc2c(c(-c3ccccc3)c(-c3ccccc3)n2Cc2ccco2)c1=N	.	.	1%[10 µM]	-1%[9.22 µM]	-4%	.
COc1ccc(-c2c(C#N)c(N)nc3sc(C(=O)c4ccccc4)c(N)c23)cc1	-17%	4µM*	-11%[10 µM]	-4%	-3%	?
CC(C)NC(=O)N1CCCC2(CCN(C(=O)c3cc(C(F)(F)F)cc(C(F)(F)F)c3)CC2)C1	.	11%	-3%	.	.	-22%
CC(Oc1ccc(-c2nccc(-c3ccccn3)n2)cc1)C(=O)NN (configuration not stated)	1%	18µM*	-23%	-3%	11%	-5%
CC(C)Cn1c(N)c(C(=O)COC(=O)c2ccccc2F)c(=O)n(C)c1=O	?	-15%	11%[10 µM]	4%	4%	.
COCCN(Cc1cc2cc(C)c(C)cc2nc1Cl)C(=O)N1CCOCC1	-12%[46 µM]	14%	-5%[10 µM]	-14%	11%	.
CC(C)NC(=O)c1onc(CSc2ccc(F)cc2)c1C(=O)O	5%[0.0737 µM]	?	-3%	1%	-1%	40µM*
O=C(O)C1CC=CCC1C(=O)Nc1ccc(S(=O)(=O)N2CCCc3ccccc32)cc1 (configuration not stated)	?	22µM*	-15%	7%	-3%	-15%
COc1cc(OC)c2cc(-c3ccncc3)cnc2c1	.	?	-13%	.	?	?
Cc1ccc(NC(=S)NNC(=S)Nc2ccc(C)cc2C)cc1	.	0.45µM*	-10%[10 µM]	-14%[9.22 µM]	-8%	.
Cc1c(-c2ccccc2)sc(N)c1C(=O)N1CCOCC1	11%	13µM*	-9%	0%	?	8.9µM*
Nc1nnc(SCCN2C(=O)c3ccccc3C2=O)s1	-1%	0%	-5%	21%	-1%	-8%
C/C=C/c1ccc(OCCCN2C(=O)NC(C)(C)C2=O)c(OC)c1	8%	14µM*	-19%	-2%[9.22 µM]	-7%	-13%
O=C(c1ccccc1F)N1CCN(c2ccc([N+](=O)[O-])c(NCc3cccnc3)c2)CC1	.	7.9µM*	4%[10 µM]	8%[9.22 µM]	1%	.
O=C(COC(=O)CCCNC(=O)c1ccc(Cl)cc1)Nc1ccc(Br)cc1	5%	6%	28%[10 µM]	-3%	3%	-8%
O=C(NNc1ccccc1[N+](=O)[O-])Nc1ccccc1	-7%	?	20%	-1%	-5%	-13%
COc1cc(/C=C(\C#N)c2ccccn2)cc(OC)c1O	.	.	-20%[10 µM]	6%[9.22 µM]	15%	.

Screens from PubChem.
